Source: PubChem BioAssay (Tox21)
Inconclusive results are not listed. Activity calls are given as the source filed them. Unless noted, the call rests on the fitted dose curve; in most records, active means well fitted curve in the direction sought with a large enough effect in the repeat runs; inconclusive means weak or mixed curves; inactive means no such curve, though single readings can be large; an effect the other way counts as inactive or inconclusive.

Experiments:
[1] = qHTS assay to identify small molecule antagonists of the estrogen receptor beta (ER-beta) signaling pathway - cell viability counter screen (AID 1259382);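 further: HEK293T cells carrying ER-beta-UAS-bla reporter stimulated with estradiol; series mostly up to about 92 µM; nearly all actives have a fitted effect of over 55% in size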
In short: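 ER-beta-UAS-bla HEK293T cells (2,000/well, 2% charcoal-stripped FBS) were pre-incubated 6 hr at 37C, then given compound plus 1nM final 17-beta-estradiol for 16 hr. Viability was read in the same wells by CellTiter-Glo luminescence after 30 min at room temperature.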

[2] = biological target: Estrogen receptor (Homo sapiens) (UniProt P03372); assay: qHTS assay to identify small molecule agonists of the estrogen receptor alpha (ER-alpha) signaling pathway in the presence of an antagonist (AID 1259383; calls by dose curve; further: top concentration of the series differs between compounds; nearly all actives have a fitted effect of over 15% in size)
Chain of Estrogen receptor (Homo sapiens) (P03372 whole entry, looked up): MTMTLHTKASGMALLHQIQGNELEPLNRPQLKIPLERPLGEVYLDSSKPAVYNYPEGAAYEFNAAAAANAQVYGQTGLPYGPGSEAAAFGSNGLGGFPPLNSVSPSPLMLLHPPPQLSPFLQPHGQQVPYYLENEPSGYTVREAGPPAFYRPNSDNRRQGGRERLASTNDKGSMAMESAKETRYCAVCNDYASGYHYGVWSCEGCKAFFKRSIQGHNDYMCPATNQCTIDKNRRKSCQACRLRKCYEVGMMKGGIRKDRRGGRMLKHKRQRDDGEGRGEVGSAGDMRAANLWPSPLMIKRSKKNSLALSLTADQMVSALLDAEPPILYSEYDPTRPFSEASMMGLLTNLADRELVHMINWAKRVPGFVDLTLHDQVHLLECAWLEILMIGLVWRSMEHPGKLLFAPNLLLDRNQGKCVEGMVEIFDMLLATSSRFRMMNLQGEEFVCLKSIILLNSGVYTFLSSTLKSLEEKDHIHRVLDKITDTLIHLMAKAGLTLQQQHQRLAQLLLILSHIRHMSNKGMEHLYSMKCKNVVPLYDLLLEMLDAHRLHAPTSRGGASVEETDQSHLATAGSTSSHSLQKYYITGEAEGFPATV
In short: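 VM7Luc4E2 cells (endogenous full-length ER-alpha, 4×ERE-luciferase) were precultured 5 days in phenol red-free medium with 10% charcoal-stripped FBS, given 10.0nM ICI-182,780 (final), then treated with compounds at 15 concentrations for 22hr at 37C; luminescence read with ONE-Glo.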

[3] = qHTS assay to identify small molecule agonists or antagonists of the thyroid stimulating hormone receptor (TSHR) signaling pathway - wild type cell line counter screen (AID 1259384; calls by dose curve)
In short: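 Wild-type Hek293 cells, 800/well, 18 h at 37C, then compound with Ro20-1724 for 30 min RT. cAMP by HTRF (cAMP-d2/anti-cAMP cryptate), 1 h RT, fluorescence read. 15 concentrations, triplicates.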

[4] = biological target: Thyrotropin receptor (Homo sapiens) (UniProt P16473); assay: qHTS assay to identify small molecule antagonists of the thyroid stimulating hormone receptor (TSHR) signaling pathway (AID 1259385; calls by dose curve; further: nearly all actives have a fitted effect of over 20% in size)
Chain of Thyrotropin receptor (Homo sapiens) (P16473 whole entry, looked up): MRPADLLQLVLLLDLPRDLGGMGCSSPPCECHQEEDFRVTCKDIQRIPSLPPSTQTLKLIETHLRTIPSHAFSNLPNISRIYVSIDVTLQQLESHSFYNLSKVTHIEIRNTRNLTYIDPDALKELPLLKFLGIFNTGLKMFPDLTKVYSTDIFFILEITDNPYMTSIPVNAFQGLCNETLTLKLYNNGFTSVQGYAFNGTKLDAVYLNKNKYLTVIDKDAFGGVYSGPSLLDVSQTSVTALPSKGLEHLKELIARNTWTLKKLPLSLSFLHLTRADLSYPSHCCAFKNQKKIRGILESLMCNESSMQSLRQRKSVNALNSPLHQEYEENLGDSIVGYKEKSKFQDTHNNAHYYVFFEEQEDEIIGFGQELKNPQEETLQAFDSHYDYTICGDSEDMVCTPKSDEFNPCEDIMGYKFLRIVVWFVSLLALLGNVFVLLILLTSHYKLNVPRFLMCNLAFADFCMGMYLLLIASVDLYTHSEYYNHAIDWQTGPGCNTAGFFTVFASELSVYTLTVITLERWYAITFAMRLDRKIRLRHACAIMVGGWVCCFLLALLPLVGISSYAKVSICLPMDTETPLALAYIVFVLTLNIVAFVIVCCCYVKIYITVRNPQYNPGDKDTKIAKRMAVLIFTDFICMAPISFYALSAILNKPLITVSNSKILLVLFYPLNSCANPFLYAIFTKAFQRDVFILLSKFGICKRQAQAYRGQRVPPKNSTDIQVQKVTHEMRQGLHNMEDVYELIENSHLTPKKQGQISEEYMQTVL
In short: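 TSHR-HEK293 cells (800/well) plated 18 h, then compounds with Ro20-1724 and TSH at 1.5 ng/mL final, 30 min at room temperature. cAMP quantified by HTRF (cAMP-d2/anti-cAMP-cryptate, 1 h); 15 concentrations in triplicate.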

[5] = qHTS assay to identify small molecule agonists of the estrogen receptor alpha (ER-alpha) signaling pathway in the presence of an antagonist - cell viability counter screen (AID 1259386);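 further: series mostly up to about 92 µM; cells exposed to compounds for 22 h at 37 °C before the viability read; nearly all actives have a fitted effect of over 30% in size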
In short: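 VM7Luc4E2 cells (endogenous full-length ER-alpha, 4×ERE-luciferase) were held 5 days in phenol red-free medium with 10% charcoal-stripped FBS, plated, then given 10.0nM ICI-182,780 and compounds at 15 concentrations for 22hr at 37C; viability read by CellTiter-Fluor fluorescence.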

[6] = biological target: Progesterone receptor (Homo sapiens) (UniProt P06401); assay: qHTS assay to identify small molecule agonists of the progesterone receptor (PR) signaling pathway (AID 1346784; calls by dose curve; further: nearly all actives have a fitted effect of over 30% in size)
Chain of Progesterone receptor (Homo sapiens) (P06401 whole entry, looked up): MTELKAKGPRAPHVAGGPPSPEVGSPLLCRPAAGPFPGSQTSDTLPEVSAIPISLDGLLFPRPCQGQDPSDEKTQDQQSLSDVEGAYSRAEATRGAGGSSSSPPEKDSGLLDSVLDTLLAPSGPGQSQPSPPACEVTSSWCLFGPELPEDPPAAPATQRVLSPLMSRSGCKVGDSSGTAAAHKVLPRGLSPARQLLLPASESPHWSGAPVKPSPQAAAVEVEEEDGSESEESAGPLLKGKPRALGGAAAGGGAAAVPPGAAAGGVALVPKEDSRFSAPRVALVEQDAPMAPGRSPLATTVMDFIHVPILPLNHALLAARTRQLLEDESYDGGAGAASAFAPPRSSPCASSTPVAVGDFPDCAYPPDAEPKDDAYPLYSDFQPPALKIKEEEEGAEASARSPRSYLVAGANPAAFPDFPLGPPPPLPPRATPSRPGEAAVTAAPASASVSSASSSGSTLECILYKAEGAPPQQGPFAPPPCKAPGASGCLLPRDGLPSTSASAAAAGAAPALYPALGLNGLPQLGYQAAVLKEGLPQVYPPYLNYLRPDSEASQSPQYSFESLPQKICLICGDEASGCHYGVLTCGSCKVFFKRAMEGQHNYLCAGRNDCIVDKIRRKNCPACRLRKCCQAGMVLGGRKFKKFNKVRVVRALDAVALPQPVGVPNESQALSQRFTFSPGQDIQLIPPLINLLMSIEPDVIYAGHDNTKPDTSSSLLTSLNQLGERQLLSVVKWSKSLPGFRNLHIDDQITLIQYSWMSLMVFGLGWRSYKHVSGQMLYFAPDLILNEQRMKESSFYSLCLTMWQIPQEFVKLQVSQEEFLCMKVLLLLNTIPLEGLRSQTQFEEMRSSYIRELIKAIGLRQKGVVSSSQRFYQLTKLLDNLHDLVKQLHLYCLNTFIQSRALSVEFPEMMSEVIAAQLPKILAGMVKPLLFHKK
In short: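 Compounds were tested for PR agonism in HEK 293T cells bearing a beta-lactamase gene under UAS control. Treatment lasted 16 hr at 37C; signal came from fluorescence of a FRET substrate.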

[7] = biological target: Progesterone receptor (Homo sapiens) (UniProt P06401); assay: qHTS assay to identify small molecule antagonists of the progesterone receptor (PR) signaling pathway (AID 1346795; active means well fitted inhibition curve with a large enough effect in the signal ratio in the repeat runs, not every such curve was filed as active; the % refers to the signal ratio)
In short: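 In HEK293T cells bearing the PR-UAS-bla reporter, compound effects on promegestone-driven (1 nM) beta-lactamase expression are assessed after 16 hr using a fluorescent FRET substrate incubated 2 hr at room temperature.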

[8] = qHTS assay to identify small molecule agonists of the progesterone receptor (PR) signaling pathway - cell viability counter screen (AID 1346799; calls by dose curve; further: nearly all actives have a fitted effect of over 45% in size)
In short: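 Here, 3,000 PR-UAS-bla HEK293T cells per well were treated with compounds for 16 hr after a 6 hr preincubation at 37C and 5% CO2; cell viability is the CellTiter-Glo luminescence signal.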

[9] = qHTS assay to identify small molecule antagonists of the TGF-beta/Smad signaling pathway - cell viability counter screen (AID 1346824); further: nearly all actives have a fitted effect of over 50% in size
In short: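 SBE-bla HEK 293T cells, incubated overnight, then compound plus 0.25 ng/mL TGF-beta1 (stock added) for 5 hr at 37 C. Viability was read in the same wells by CellTiter-Glo luminescence after 30 min at room temperature.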

[10] = qHTS assay to identify small molecule agonists of the TGF-beta/Smad signaling pathway - cell viability counter screen (AID 1346829); further: top concentration of the series differs between compounds; nearly all actives have a fitted effect of over 45% in size
In short: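 CellTiter-Glo luminescence readout; SBE-bla HEK 293T cells, overnight plating, compound 5 hr at 37 C/5% CO2, then bla substrate 2 hr RT, then CellTiter-Glo 30 min RT.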

[11] = Human pregnane X receptor (PXR) small molecule agonists, qHTS cell viability counter screen (AID 1346977); further: nearly all actives have a fitted effect of over 50% in size
In short: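 Tox21 qHTS format; PXR-Luc HepG2, 2,000/well, charcoal-stripped FBS 5%. Cpd exposure 24hr. Read: CellTiter-Fluor fluorescence, multiplexed with luciferase.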

[12] = Caspase-3/7 induction in HepG2 cells by small molecules, qHTS assay (AID 1346978); further: nearly all actives have a fitted effect of over 15% in size
In short: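 Wild-type HepG2 cells, 2,000/well, settled 5 hr at 37 C and 5% CO2, then compound-treated for 17 hr; caspase-3/7 activity read by luminescent Caspase-Glo 3/7 after 30 min at room temperature.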

[13] = Caspase-3/7 induction in CHO-K1 cells by small molecules, qHTS cell viability counter screen (AID 1346979); further: nearly all actives have a fitted effect of over 35% in size
In short: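 CellTiter-Fluor viability check, qHTS format: wild-type CHO-K1, 16hr compound treatment, 1hr reagent incubation, fluorescence read.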

[14] = Caspase-3/7 induction in CHO-K1 cells by small molecules, qHTS assay (AID 1346980); further: nearly all actives have a fitted effect of over 15% in size
In short: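 Wild-type CHO-K1 cells exposed to compounds for 17hr at 37 C, 5% CO2. Caspase-3/7 activity then measured by Caspase-Glo 3/7 luminescence after 30min at room temperature.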

[15] = Caspase-3/7 induction in HepG2 cells by small molecules, qHTS cell viability counter screen (AID 1346981); further: series mostly up to about 92 µM; nearly all actives have a fitted effect of over 30% in size
In short: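 Wild-type HepG2 cells (2,000/well) were allowed to settle for 5 hr at 37 C, 5% CO2, then dosed with compounds in DMSO by pin transfer. After 16 hr at 37 C, CellTiter-Fluor was added and fluorescence read 1 hr later.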

[16] = biological target: Nuclear receptor subfamily 1 group I member 2 (Homo sapiens) (UniProt O75469); assay: Human pregnane X receptor (PXR) small molecule agonists, qHTS assay (AID 1346982); further: nearly all actives have a fitted effect of over 35% in size; further: potency means the concentration at half of the fitted maximal effect
Chain of Nuclear receptor subfamily 1 group I member 2 (Homo sapiens) (O75469 whole entry, looked up): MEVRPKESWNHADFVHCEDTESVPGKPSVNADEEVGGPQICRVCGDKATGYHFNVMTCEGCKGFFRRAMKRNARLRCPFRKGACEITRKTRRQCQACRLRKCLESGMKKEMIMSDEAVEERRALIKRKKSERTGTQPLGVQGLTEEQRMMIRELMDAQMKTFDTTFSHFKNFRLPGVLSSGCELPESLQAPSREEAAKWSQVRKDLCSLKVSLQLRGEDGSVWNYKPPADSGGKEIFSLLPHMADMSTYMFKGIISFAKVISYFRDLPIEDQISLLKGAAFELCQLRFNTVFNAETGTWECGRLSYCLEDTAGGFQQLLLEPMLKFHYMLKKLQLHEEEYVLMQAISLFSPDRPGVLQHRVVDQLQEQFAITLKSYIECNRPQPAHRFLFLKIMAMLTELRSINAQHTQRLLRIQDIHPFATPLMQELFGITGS
In short: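 PXR-Luc HepG2 cells (CYP3A4 promoter-driven luciferase) were seeded in medium with 5% charcoal-stripped FBS, left 5 hr at 37 C, then exposed to compounds in DMSO for 24 hr. Luminescence was read after ONE-Glo addition.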

[17] = qHTS assay to identify small molecule antagonists of the progesterone receptor (PR) signaling pathway - cell viability counter screen (AID 1346798); further: series mostly up to about 92 µM; nearly all actives have a fitted effect of over 50% in size
In short: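 Following a 4 hr attachment, PR-UAS-bla HEK293T cells in charcoal-stripped FBS medium were exposed to compounds with R5020 for 16 hr; CellTiter-Glo was added and luminescence read after 30 min at room temperature.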

[18] = qHTS assay to identify small molecule agonists of the TGF-beta/Smad signaling pathway (AID 1346859; active means well fitted activation curve with a large enough effect in the signal ratio in the repeat runs, not every such curve was filed as active; the % refers to the signal ratio; further: series mostly up to about 77 µM)
In short: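 Each well held 4,000 SBE-bla HEK 293T cells incubated overnight before compound addition; 5 hr later the cleavable FRET substrate went on for 2 hr at room temperature, and fluorescence was read at two emissions.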

[19] = biological target: Thyrotropin-releasing hormone receptor (Homo sapiens) (UniProt P34981); assay: qHTS assay to identify small molecule antagonists of the thyrotropin-releasing hormone receptor (TRHR) signaling pathway (AID 1346877; active means well fitted inhibition curve with a large enough effect in the repeat runs, not every such curve was filed as active; further: series mostly up to about 51 µM)
Chain of Thyrotropin-releasing hormone receptor (Homo sapiens) (P34981 whole entry, looked up): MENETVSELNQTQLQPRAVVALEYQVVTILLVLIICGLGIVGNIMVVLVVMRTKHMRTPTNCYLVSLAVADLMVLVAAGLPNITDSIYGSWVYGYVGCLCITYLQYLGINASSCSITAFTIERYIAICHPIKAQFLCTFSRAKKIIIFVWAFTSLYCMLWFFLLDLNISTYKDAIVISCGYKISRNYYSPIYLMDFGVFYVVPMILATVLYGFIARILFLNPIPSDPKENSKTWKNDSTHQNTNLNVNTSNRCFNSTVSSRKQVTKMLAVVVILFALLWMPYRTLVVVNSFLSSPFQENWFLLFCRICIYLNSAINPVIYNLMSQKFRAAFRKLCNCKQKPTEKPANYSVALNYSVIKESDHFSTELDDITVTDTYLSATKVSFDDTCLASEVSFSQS
In short: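 TRHR-expressing HEK293 cells were seeded, cultured 18 h at 37 °C, then loaded with calcium dye for 2 h. Compounds were pre-incubated 5 min at room temperature before 1 nM TRH (final) was added, and kinetic fluorescence was recorded for 3 min.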

[20] = biological target: Thyrotropin-releasing hormone receptor (Homo sapiens) (UniProt P34981); assay: qHTS assay to identify small molecule agonists of the thyrotropin-releasing hormone receptor (TRHR) signaling pathway (AID 1346891; calls by dose curve; further: series mostly up to about 58 µM)
In short: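 Screening of agonists relied on calcium signalling in HEK293 cells expressing human TRHR: dye loading 2 h at 37 °C preceded compound addition and a 3-min fluorescence time course.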

Measured: Potency

Nc1nc(-c2ccccc2)c(Br)c(=O)[nH]1
inactive: [1] | [2] | [3] | [4] | [5] | [6] | [7] | [8] | [9] | [10] | [11] | [12] | [13] | [14] | [15] | [16]

CC(=O)OCC(=O)Nc1cc(C#N)cc(NC(=O)COC(C)=O)c1Cl
inactive: [1] | [2] | [3] | [4] | [5] | [6] | [17] | [8] | [9] | [10] | [18] | [19] | [20] | [11] | [12] | [13] | [14] | [15] | [16]

C/C(=C1\CCOC(=O)S1)N(C=O)Cc1cnc(C)nc1N
inactive: [1] | [2] | [4] | [5] | [6] | [7] | [17] | [8] | [9] | [10] | [18] | [19] | [20] | [11] | [12] | [13] | [14] | [15] | [16]

OCC1CCC(CO)CC1 (centres undefined)
inactive: [1] | [2] | [4] | [5] | [6] | [7] | [8] | [9] | [10] | [18] | [11] | [12] | [13] | [14] | [15] | [16]

Cc1c(C(=O)c2c[nH]n(C)c2=O)ccc(S(C)(=O)=O)c1C1=NOCC1
inactive: [1] | [2] | [5] | [6] | [7] | [17] | [8] | [9] | [10] | [19] | [20] | [11] | [12] | [13] | [14] | [15] | [16]

O=C(CN1CCNCC1)NC1CCCCC1
inactive: [1] | [2] | [4] | [5] | [6] | [7] | [17] | [8] | [9] | [10] | [18] | [19] | [20] | [11] | [12] | [13] | [14] | [15] | [16]

CCCc1ccc(O)cc1
inactive: [1] | [2] | [4] | [5] | [6] | [7] | [17] | [8] | [9] | [10] | [18] | [19] | [20] | [11] | [12] | [13] | [14] | [15] | [16]

CC12CCC(C1)C(C)(C)C2O (centres undefined)
inactive: [1] | [2] | [4] | [5] | [6] | [7] | [8] | [9] | [10] | [18] | [19] | [20] | [11] | [12] | [13] | [14] | [15] | [16]

OC1(c2ccc(Cl)cc2)CCNCC1
inactive: [1] | [2] | [4] | [5] | [6] | [7] | [17] | [9] | [10] | [18] | [19] | [20] | [11] | [12] | [13] | [14] | [15] | [16]

COC(=O)CCCCC(CCSS/C(CCO)=C(\C)N(C=O)Cc1cnc(C)nc1N)SC(C)=O (centres undefined)
inactive: [1] | [2] | [4] | [5] | [6] | [7] | [17] | [8] | [9] | [10] | [18] | [19] | [20] | [11] | [12] | [13] | [14] | [15] | [16]

CCCC(=O)Nc1ccc(OCC(O)CNC(C)C)c(C(C)=O)c1 (centres undefined)
inactive: [1] | [2] | [4] | [5] | [6] | [7] | [17] | [8] | [9] | [10] | [18] | [11] | [12] | [13] | [14] | [15] | [16]

Cc1ncc([N+](=O)[O-])n1CC(C)O (centres undefined)
inactive: [1] | [2] | [5] | [6] | [7] | [17] | [8] | [9] | [10] | [18] | [19] | [20] | [11] | [12] | [13] | [14] | [15] | [16]

COc1nc(N)nc2nc[nH]c12
inactive: [1] | [2] | [4] | [5] | [6] | [7] | [17] | [8] | [9] | [10] | [19] | [20] | [11] | [12] | [13] | [14] | [15] | [16]

O=C(O)CNC(=O)CNC(=O)CNC(=O)CSC(=O)c1ccccc1
inactive: [1] | [2] | [4] | [5] | [6] | [7] | [17] | [8] | [9] | [10] | [18] | [19] | [20] | [11] | [12] | [14] | [15] | [16]

C=CCN1C[C@H](C(=O)N(CCCN(C)C)C(=O)NCC)C[C@@H]2c3cccc4[nH]cc(c34)C[C@H]21
inactive: [1] | [2] | [3] | [6] | [7] | [17] | [9] | [10] | [18] | [19] | [20] | [12] | [14]
active: [16] 29.8 µM

COCCc1ccccn1
inactive: [1] | [2] | [4] | [5] | [6] | [7] | [17] | [8] | [9] | [10] | [18] | [19] | [20] | [11] | [12] | [13] | [14] | [15] | [16]
